HepG2 tox: HepG2 cytotoxicity, counter-screen for TGF-b inhibitors | HepG2 CAGA-GFP viability, ATP luminescence, 18 h | Potency, µM (titrated, usually from 46.1 µM), for the others: at the highest dose activity change, negative = cytotoxicity, usual class: cytotoxic | actives 0.76% (n = 410,000) | AID 588856
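HepG2 CAGA-GFP cells (1000/well, DMEM with 1% FBS) received compound, then TGF-beta at 500 pg/mL final, and were incubated 18 hours at 37 degrees C. Viability was read by CellTiter-Glo luminescence. Media-only wells were set as complete cell-killing and DMSO as no toxicity.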
HT1080 IDH1KD tx: toxicity to HT-1080 IDH1 knockdown cells (counter line) | HT-1080 IDH1 knockdown viability, ATP luminescence, 48 h | Potency, µM (highest dose often 46.1 µM), inactives show at the top dose activity, negative = toxicity, hits mostly cytotoxic | actives 2% (n = 360,000);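 also: 0% = DMSO wells and -100% = cell-free medium wells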
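Cytotoxicity counter-line: IDH1KD HT-1080, 48 h, CellTiter-Glo. Curves classed by r2, magnitude and activity.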
HT1080NT lethal: kills 2HG-producing HT-1080-NT fibrosarcoma cells | HT-1080-NT fibrosarcoma viability, CellTiter-Glo ATP luminescence, 48 h | actives 1.6% (n = 360,000) | AID 686970 | Potency, µM (doses to about 46.1 µM), without a hit: top-dose activity, negative = less viability, hits mostly cytotoxic;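 also: NT is the 2HG producing partner of a matched IDH1 knockdown line; 0% = DMSO-treated cells and -100% = media-only wells without cells; nearly all actives have a fitted effect of over 55% in size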
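750 cells/well, RPMI + 5% FBS; 2 h settle, compound pin-transfer, 48 h at 37 degrees C. CellTiter-Glo 10 min RT, luminescence. Normalized to DMSO and media-only wells.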
KB-3-1 cytotox: kills parental KB-3-1 adenocarcinoma cells | KB-3-1 viability, CellTiter-Glo ATP luminescence, 72 h | Potency, µM (top dose mostly 46.1 µM), actives largely listed as cytotoxic | actives 1.4% (n = 400,000); also: % is scaled to controls: 0 for no effect and ±100 for the full control effect; nearly all actives have a fitted effect of over 60% in size
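Cells are dispensed, compounds pinned in, plates held at 37 °C for 72 h, then CellTiter-Glo is added and luminescence read after 10 minutes. Cell line: parental KB-3-1 in phenol-red-free DMEM, 10% FBS.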
KB-V1 MDR tox: KB-V1 MDR subline cytotoxicity. KB-V1 MDR cells viability, CellTiter-Glo, 72 h. Potency, µM (highest dose often 46.1 µM), most hits filed as cytotoxic. actives 3.4% (n = 400,000); also: % is scaled to controls: 0 for no effect and ±100 for the full control effect; nearly all actives have a fitted effect of over 60% in size
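Readout: CellTiter-Glo luminescence, 10 min after addition. Cells: KB-V1 MDR subline, 72 h at 37 degrees C with compound. Analysis: corrected, normalized data fitted to concentration-effect curves.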
TGFb inhibitor: inhibitors of TGF-b signaling | HepG2 CAGA-GFP TGF-b/SMAD3 reporter, GFP fluorescence, 18 h; TGF-beta stimulated, 500 pg/mL final | actives 1.2% (n = 410,000) | Potency, µM (doses to about 46.1 µM), for the others: top-dose activity, negative = inhibition, most hits filed as inhibitors; also: % is scaled to controls: 0 for no effect and ±100 for the full control effect; nearly all actives have a fitted effect of over 65% in size
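TGF-beta reporter screen: HEPG2 CAGA-GFP, 1% FBS, 500 pg/mL TGF-beta final, 18 h; per-cell GFP summed per well; curves fitted and categorized by class.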
Starred values were filed as active, the others as inactive. An excerpt weighted towards active compounds, which were near 6.6% of everything screened. Calls follow the shape of the dose curve; as a rule, active = well fitted curve in the direction sought with a large enough effect; inconclusive = small, poorly fitted or top-dose-only effect, or another doubt; inactive = no such curve, though single readings can be large; an effect the other way counts as inactive or inconclusive. Potency is read from the fitted curve at half-maximal effect.

What do the screens show for `CCOc1ccc(NC(=O)Nc2cccn(Cc3ccccc3)c2=O)cc1`?
HepG2 tox: -8%; HT1080 IDH1KD tx: inconclusive; HT1080NT lethal: inconclusive; KB-3-1 cytotox: inconclusive; KB-V1 MDR tox: 5.8µM*; TGFb inhibitor: -26%

Results for COc1ccc(C2(C)CC(C)(C)Nc3ccccc32)cc1 (centres undefined) ?
HepG2 tox: -30%; HT1080 IDH1KD tx: -12%; HT1080NT lethal: -5%; KB-3-1 cytotox: inactive; KB-V1 MDR tox: inactive; TGFb inhibitor: 0%

What do the screens show for `Cc1cccc(C(=O)OCC(=O)NC2CC2)c1O`?
HepG2 tox: 2%; HT1080 IDH1KD tx: -5%; HT1080NT lethal: -11%; KB-3-1 cytotox: inactive; KB-V1 MDR tox: inactive; TGFb inhibitor: 3%

How did CCCN1Cc2cccc(C(=O)Nc3cccc(C(=O)OCC)c3)c2C1=O do in these assays?
HepG2 tox: -5%; KB-3-1 cytotox: inactive; KB-V1 MDR tox: inactive; TGFb inhibitor: -3%

What do the screens show for `COc1ccc(C(=O)NCCN2C(=O)S/C(=C\c3cccnc3)C2=O)c(OC)c1OC`?
HepG2 tox: -5%; HT1080 IDH1KD tx: 17%; HT1080NT lethal: -3%; KB-3-1 cytotox: inactive; KB-V1 MDR tox: 15µM*; TGFb inhibitor: 10%

How did CCCCOc1ccc(C2c3c(-c4ccccc4O)n[nH]c3C(=O)N2Cc2ccncc2)cc1OC (centres undefined) do in these assays?
HepG2 tox: -27%; TGFb inhibitor: inconclusive

How did COc1ccc(-c2nc(N)ncc2-c2ccccc2)c(O)c1 do in these assays?
HepG2 tox: -20%; HT1080 IDH1KD tx: -23%; HT1080NT lethal: -25%; KB-3-1 cytotox: inactive; KB-V1 MDR tox: inconclusive; TGFb inhibitor: -3%

What do the screens show for `O=C1N/C(=N\N=C\c2ccccn2)SC1Cc1cccc(SC(F)F)c1` (centres undefined)?
HepG2 tox: -16%; HT1080 IDH1KD tx: inconclusive; HT1080NT lethal: -6%; KB-3-1 cytotox: inconclusive; KB-V1 MDR tox: 3.7µM*; TGFb inhibitor: inconclusive

What do the screens show for `CCn1c(=O)cc(SCC(=O)Nc2ccc3c(c2)OCO3)c2ccccc21`?
HepG2 tox: -21%; HT1080 IDH1KD tx: inconclusive; HT1080NT lethal: -7%; KB-3-1 cytotox: inactive; KB-V1 MDR tox: 16µM*; TGFb inhibitor: 0%

How did COc1ccc(-n2c(SCc3ccccn3)nc3c(c2=O)SCC3)cc1OC do in these assays?
HepG2 tox: 20µM*; HT1080 IDH1KD tx: 1%; HT1080NT lethal: -4%; KB-3-1 cytotox: inactive; KB-V1 MDR tox: inactive; TGFb inhibitor: -8%

What do the screens show for `Cc1ccc(N2CCN(C(=O)NCc3noc4ccccc34)CC2C)cc1` (centres undefined)?
HepG2 tox: -21%; KB-3-1 cytotox: inactive; KB-V1 MDR tox: inactive; TGFb inhibitor: inconclusive

Results for CC(C)(C)NCC(O)CON=C1c2ccccc2-c2ccccc21 (centres undefined) ?
HepG2 tox: 11µM*; HT1080 IDH1KD tx: 15µM*; HT1080NT lethal: 18µM*; KB-3-1 cytotox: inconclusive; KB-V1 MDR tox: inconclusive; TGFb inhibitor: inconclusive

What do the screens show for `O=C(CN1C(=O)COc2ccccc21)N(Cc1ccc2c(c1)OCO2)CC1CCCO1` (centres undefined)?
HepG2 tox: -8%; HT1080 IDH1KD tx: -21%; HT1080NT lethal: -3%; KB-3-1 cytotox: inactive; KB-V1 MDR tox: 4.1µM*; TGFb inhibitor: -19%

What do the screens show for `CC(C)(C)OC(=O)N1CCC(c2nnc(SCc3ccccc3Cl)o2)CC1`?
HepG2 tox: -24%; KB-3-1 cytotox: inactive; KB-V1 MDR tox: 9.2µM*; TGFb inhibitor: -13%

Compound activity from PubChem BioAssay.
